Test results reported in PubChem BioAssay (Tox21).
Inconclusive results are not listed. The source made the active and inactive calls. Calls come from the whole dose curve; as a rule, active = well fitted curve in the direction sought with a large enough effect in the repeat runs; inconclusive = weak or mixed curves; inactive = no such curve, though single readings can be large; an effect the other way counts as inactive or inconclusive.

Legend:
[1] = A CellTox Green Cytotoxicity Assay to monitor cytotoxicity in HEK293 cells - 40 hour (AID 1224871); note: nearly all actives have a fitted effect of over 45% in size; note: potency is the fitted concentration of half-maximal effect
Summary of the method: (§1)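 Read-out: fluorescence of a cell-impermeant cyanine dye staining DNA of dead cells, proportional to cytotoxicity. HEK293, 600 cells/well with reagent, compound (23 nL DMSO) added after 5 h; reads at 0, 8, 16, 24, 32, 40 h.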

[2] = qHTS RealTime-Glo MT Cell Viability Assay in HEK293 cells - 16 hour (AID 1224872); note: nearly all actives have a fitted effect of over 50% in size; note: potency is the fitted concentration of half-maximal effect
Summary of the method: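 Cells + reagent dispensed (600 cells/well, HEK293) → 5 h at 37 C/5% CO2 → 23 nL compound in DMSO pinned → 40 h at 37 C → luminescence read at 0, 8, 16, 24, 32, 40 h.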

[3] = qHTS RealTime-Glo MT Cell Viability Assay in HepG2 cells - 8 hour (AID 1224873); note: nearly all actives have a fitted effect of over 55% in size
Summary of the method: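 HepG2 cells mixed with RealTime-Glo MT reagents (NanoLuc plus cell-permeant prosubstrate) were seeded at 600 cells/well, incubated 5 h at 37 C/5% CO2, then pinned with compounds in DMSO; nonlytic luminescence tracked viability during 40 h treatment.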

[4] = qHTS RealTime-Glo MT Cell Viability Assay in HEK293 cells - 40 hour (AID 1224874); conditions: RealTime-Glo luminescence; max response: active compounds read low; note: nearly all actives have a fitted effect of over 50% in size; note: potency is the fitted concentration of half-maximal effect
Summary of the method: (§2)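 Luminescence readout at each listed time point; HEK293, 600 cells/well, RealTime-Glo MT reagent added with cells; compounds pinned (23 nL in DMSO) after 5 h at 37 C; continuous culture at 37 C.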

[5] = A CellTox Green Cytotoxicity Assay to monitor cytotoxicity in HEK293 cells - 24 hour (AID 1224875); note: series mostly up to about 77 µM; nearly all actives have a fitted effect of over 45% in size
Summary of the method: as §1

[6] = qHTS RealTime-Glo MT Cell Viability Assay in HepG2 cells - 32 hour (AID 1224877); note: nearly all actives have a fitted effect of over 55% in size
Summary of the method: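 Real-time, nonlytic viability: 600 HepG2 cells/well mixed with NanoLuc enzyme plus prosubstrate; 5 h settle, compound (DMSO) added by pintool; luminescence monitored over 40 h at 37 C.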

[7] = A CellTox Green Cytotoxicity Assay to monitor cytotoxicity in HepG2 cells - 24 hour (AID 1224878); note: nearly all actives have a fitted effect of over 45% in size; note: potency is the fitted concentration of half-maximal effect
Summary of the method: (§3)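 HepG2, 600 cells/well premixed w/ CellTox Green; 5 h settle, 37 C/5% CO2; pintool cpd add (DMSO); 37 C, 40 h; fluorescence read at 0, 8, 16, 24, 32, 40 h.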

[8] = A CellTox Green Cytotoxicity Assay to monitor cytotoxicity in HepG2 cells - 40 hour (AID 1224879); note: nearly all actives have a fitted effect of over 40% in size; note: potency is the fitted concentration of half-maximal effect
Summary of the method: as §3

[9] = qHTS RealTime-Glo MT Cell Viability Assay in HEK293 cells - 0 hour (AID 1224880); note: top concentration of the series differs between compounds; nearly all actives have a fitted effect of over 45% in size
Summary of the method: as §2

[10] = A CellTox Green Cytotoxicity Assay to monitor cytotoxicity in HepG2 cells - 16 hour (AID 1224876); note: nearly all actives have a fitted effect of over 45% in size
Summary of the method: as §3
% is set by controls: 0 for no effect and ±100 for the full control effect.

O=[N+]([O-])c1ccc2c3c(cccc13)CC2
inactive: Potency [1] | Potency [2] | Potency [3] | max response [4] 1.98% | Potency [5] | Potency [6] | Potency [7] | Potency [8] | outcome [9]

ClC(Cl)C(Cl)Cl
inactive: Potency [1] | Potency [2] | Potency [3] | max response [4] 0.239% | Potency [5] | Potency [6] | outcome [9]

Cc1ncc(CNC(=O)N(CCCl)N=O)c(N)n1
inactive: Potency [1] | Potency [2] | Potency [3] | max response [4] 2.69% | Potency [10] | Potency [6] | Potency [7] | Potency [8] | outcome [9]

COCC(=O)N(c1c(C)cccc1C)N1CCOC1=O
inactive: Potency [1] | Potency [2] | Potency [3] | max response [4] 0.893% | Potency [10] | Potency [6] | Potency [7] | Potency [8] | outcome [9]

CC1CN1P(=O)(N1CC1C)N1CC1C (stereo not given)
inactive: Potency [1] | Potency [2] | Potency [3] | max response [4] 6.96% | Potency [5] | Potency [7] | Potency [8] | outcome [9]

CCC1(c2ccccc2)C(=O)N=C(O)NC1=O (stereo not given)
inactive: Potency [1] | Potency [2] | Potency [3] | max response [4] 9.07% | Potency [10] | Potency [7] | Potency [8] | outcome [9]

O=[N+]([O-])c1ccc(CBr)cc1
inactive: Potency [1] | Potency [2] | Potency [3] | max response [4] 12.7% | Potency [5] | Potency [6] | Potency [7] | Potency [8] | outcome [9]

c1cc[c]([Hg][c]2ccccc2)cc1
inactive: Potency [3] | Potency [6] | outcome [9]
active: Potency [1] 34.7 µM | Potency [2] 34.7 µM | Potency [4] 24.5 µM | Potency [7] 43.6 µM | Potency [8] 49 µM

C[C@]12CC[C@H]3[C@@H](CCC4=CC(=O)CC[C@@]43C)[C@@H]1CC[C@@H]2C(=O)O
inactive: Potency [1] | Potency [2] | Potency [3] | max response [4] 2.42% | Potency [5] | Potency [6] | Potency [7] | Potency [8] | outcome [9]

Cc1coc2c1CCC(C)C2 (stereo not given)
inactive: Potency [1] | Potency [2] | Potency [3] | max response [4] 15.4% | Potency [10] | Potency [6] | Potency [7] | Potency [8] | outcome [9]

CCCCC(=O)Cl
inactive: Potency [1] | Potency [2] | Potency [3] | max response [4] 5.77% | Potency [7] | Potency [8] | outcome [9]

CC(N)=S
inactive: Potency [1] | Potency [2] | Potency [3] | max response [4] 1.38% | Potency [6] | Potency [7] | Potency [8] | outcome [9]

O=C1OC(CCN2CCCCC2)OC1(c1ccccc1)c1ccccc1 (stereo not given)
inactive: Potency [1] | Potency [2] | Potency [3] | max response [4] 5.83% | Potency [10] | Potency [6] | Potency [7] | outcome [9]

CC(=O)CCc1ccc2c(c1)OCO2
inactive: Potency [1] | Potency [2] | Potency [3] | max response [4] 0.514% | Potency [5] | Potency [6] | Potency [7] | Potency [8] | outcome [9]

COC(=O)C(C)Oc1ccc(Oc2ccc(Cl)cc2Cl)cc1 (stereo not given)
inactive: Potency [1] | Potency [2] | Potency [3] | Potency [10] | Potency [6] | Potency [7] | Potency [8] | outcome [9]

CC(=O)CC(c1ccc(Cl)cc1)c1c(O)c2ccccc2oc1=O (stereo not given)
inactive: Potency [1] | Potency [2] | Potency [3] | Potency [5] | Potency [10] | Potency [6] | Potency [7] | Potency [8] | outcome [9]

C(CCOCC1CO1)COCC1CO1 (stereo not given)
inactive: Potency [1] | Potency [2] | Potency [3] | Potency [5] | Potency [10] | Potency [6] | Potency [7] | Potency [8] | outcome [9]

CS(=O)(=O)c1cc(C(F)(F)F)ccc1C(=O)c1cnoc1C1CC1
inactive: Potency [1] | Potency [2] | Potency [3] | Potency [5] | Potency [10] | Potency [6] | Potency [7] | Potency [8] | outcome [9]

CCOP(=S)(OCC)Oc1ncn(-c2ccccc2)n1
inactive: Potency [1] | Potency [2] | Potency [3] | Potency [5] | Potency [10] | Potency [6] | Potency [7] | Potency [8] | outcome [9]

Nc1cc2c3c(c1)C(c1ccccc1)=N[C@@H](NC(=O)c1cccnc1)C(=O)N3CC2
inactive: Potency [1] | Potency [2] | Potency [3] | Potency [10] | Potency [6] | Potency [7] | Potency [8] | outcome [9]

O=S(=O)(O)C(F)(F)C(F)(F)C(F)(F)C(F)(F)C(F)(F)C(F)(F)F
inactive: Potency [1] | Potency [2] | Potency [3] | Potency [5] | Potency [10] | Potency [6] | Potency [7] | Potency [8] | outcome [9]

CCN(CC)CCOC(=O)C(C)(c1ccccc1)c1ccccc1
inactive: Potency [1] | Potency [2] | Potency [3] | Potency [5] | Potency [10] | Potency [8] | outcome [9]
